Assay results: publication PMC7819943, “Rice protein-binding microarrays: a tool to detect cis-acting elements near promoter regions in rice”
Whole data set: some 68,000 sequences, median “fluorescence intensity (a.u.)” near 9,100, cut for the highest 2% near 16,000. The sample as a whole holds a higher share of the highest values than the screen did.

target: OsWRKY34 (Oryza sativa, UniProt Q0JBA9 1-250); assay: protein-binding microarray (RPBM); PBS, 2% BSA, 51.3 ng/ul salmon testes DNA, 50 uM zinc acetate, 200 nM TF, 25 C, 1 h; high values mean tight binding; conditions: protein: recombinant; tags: N-terminal polyhistidine and DsRed monomer fusion (pET32a); label: CyDye5-dUTP incorporated in the synthesized complementary strand; 3' TTTTT single-stranded linker to array surface; dsDNA, one strand shown
Sequence (Q0JBA9 entry or part of it): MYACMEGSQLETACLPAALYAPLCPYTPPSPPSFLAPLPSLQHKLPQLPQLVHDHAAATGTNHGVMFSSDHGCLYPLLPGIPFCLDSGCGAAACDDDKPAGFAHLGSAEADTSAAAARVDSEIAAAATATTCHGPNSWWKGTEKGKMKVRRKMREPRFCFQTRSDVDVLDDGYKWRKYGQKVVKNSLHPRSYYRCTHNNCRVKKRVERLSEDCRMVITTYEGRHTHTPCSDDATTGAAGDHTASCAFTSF
Method in brief: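 For the binding signal, per-feature fluorescence intensity was read in arbitrary units on an Axon 4000B scanner. Before scanning, a 2% BSA-blocked custom Agilent array made double-stranded with Cy5-dUTP was washed after 1 h at 25 °C with 200 nM protein and 50 µM zinc acetate. The proteins were Ni–NTA-purified transcription factors with N-terminal polyhistidine and DsRed fusions, expressed in E. coli BL21-CodonPlus.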

Compared with “GTCGATGTGTCTTTTGTGTGTAGTTCTTGTAATTGTTGTGCGGAGTCACCTAGTGCAG”, “GGGTTGATTTTGCTTCCTGCATCCCAGCGACATCGCCCAACGGAGTCACCTAGTGCAG” is higher in binding signal: 8220 fluorescence intensity (a.u.) for the first, 11500 fluorescence intensity (a.u.) for the second.

Going from “CCTGTGCGTGGTCGGGTTAATTTGTCAGTCTGTCACTTACCGGAGTCACCTAGTGCAG” to “GTGCTCATCCGCCTCCTCGGGTCGTCTCCATCGACCTCCTCGGAGTCACCTAGTGCAG”, the binding signal falls from 10200 fluorescence intensity (a.u.) to 9120 fluorescence intensity (a.u.).

First: TAATAGATGACGCCGTTGACTTTTTCTCACATGTTTGACCCGGAGTCACCTAGTGCAG
Second: ATAGATGACGCCGTTAACTTTTTCTCACATGTTTAACCATCGGAGTCACCTAGTGCAG
The binding signal of the first is higher: 33000 fluorescence intensity (a.u.) for the first, 10200 fluorescence intensity (a.u.) for the second.

Going from “TTTTTTAATAGATGACGCCGTTGACCTTTTCTCACATGTTCGGAGTCACCTAGTGCAG” to “TTTGTTTTTTAATAGATGACGCTGTTGACTTTTTCTCACGCGGAGTCACCTAGTGCAG”, the binding signal falls from 15100 fluorescence intensity (a.u.) to 14200 fluorescence intensity (a.u.).

Going from “ATAGATGACGCTGTTGATTTTTTTCTCACATGTTTGACCACGGAGTCACCTAGTGCAG” to “CTCCATTTAACAGATGACGTCGTTGACTTTTTCTTACATGCGGAGTCACCTAGTGCAG”, the binding signal rises from 10400 fluorescence intensity (a.u.) to 26900 fluorescence intensity (a.u.).

Compared with “GTTTACTCCAAGATTCACATTTGACTTTCTTATGCCATAGCGGAGTCACCTAGTGCAG”, “TTTTTAATAGATGACGCTGTTGACTTTTTCCCACATGTTTCGGAGTCACCTAGTGCAG” is higher in binding signal: 9170 fluorescence intensity (a.u.) for the first, 24200 fluorescence intensity (a.u.) for the second.

Going from “TTTTTAATAGATGACGCCGTTGACTTTTTCTCACATGTTTCGGAGTCACCTAGTGCAG” to “TGTTGACTTTTTAGTACATATTTAACCATTTGTCTTATTACGGAGTCACCTAGTGCAG”, the binding signal falls from 34300 fluorescence intensity (a.u.) to 14900 fluorescence intensity (a.u.).

Going from “TTAATAGATGACGCCGTTGATTTTTTCTCACATGTTTGACCGGAGTCACCTAGTGCAG” to “CTAGTTTTGGTCTTGTGATAGGTTATTTGCTTACGATTATCGGAGTCACCTAGTGCAG”, the binding signal falls from 11600 fluorescence intensity (a.u.) to 9430 fluorescence intensity (a.u.).

Compared with “CCGACCCGACCCGACCACCCACCGGCGAGGCCCACTCCGTCGGAGTCACCTAGTGCAG”, “TGCTGCTGCTGTTGTTCGTGTATTGCTCCATCTGTGCACGCGGAGTCACCTAGTGCAG” is higher in binding signal: 8620 fluorescence intensity (a.u.) for the first, 9920 fluorescence intensity (a.u.) for the second.

Compared with “CATAAACGACGCCGCATCAGACAAACTAAACGCGACAATACGGAGTCACCTAGTGCAG”, “GCACTACCTTCACCATTTTTTTTGATTTTTTTCTTTTTTTCGGAGTCACCTAGTGCAG” is higher in binding signal: 8100 fluorescence intensity (a.u.) for the first, 8270 fluorescence intensity (a.u.) for the second.

Going from “GCTATCTCCATCGTCTCTTTCCTTGACCACAGCGGCAATGCGGAGTCACCTAGTGCAG” to “CCACCACGGACTCCGCCGCCGCTCCCGCCACCGCCACATCCGGAGTCACCTAGTGCAG”, the binding signal rises from 9860 fluorescence intensity (a.u.) to 10600 fluorescence intensity (a.u.).

First: GATGACGCCGTTGACTTTTTCTCACATGTTTGACCAATCGCGGAGTCACCTAGTGCAG
Second: ATAAATGACGCCGTTGATTTTTTCTCACATGTTTGACCATCGGAGTCACCTAGTGCAG
The binding signal of the first is higher: 36900 fluorescence intensity (a.u.) for the first, 10500 fluorescence intensity (a.u.) for the second.

First: CGTTTTTTAATAGATGACGCCGTTGACTTTTTCTCACATGCGGAGTCACCTAGTGCAG
Second: AATAGATGACGCCGTTGATTTTTTCTCACATGTTTGACCACGGAGTCACCTAGTGCAG
The binding signal of the first is higher: 31400 fluorescence intensity (a.u.) for the first, 11700 fluorescence intensity (a.u.) for the second.

First: TTCATGGAGTCTACTACTCTACTCCCTCTATTTTCAAATACGGAGTCACCTAGTGCAG
Second: ATATAGGGGTTGGTCTTCCACGTCAAATTTGGGGTAGATACGGAGTCACCTAGTGCAG
The binding signal of the first is lower: 9010 fluorescence intensity (a.u.) for the first, 10200 fluorescence intensity (a.u.) for the second.

Going from “TAGCTTTGGCACCTTGCGCGCGCGTACACAGCCGCTTAAGCGGAGTCACCTAGTGCAG” to “TTTTTCTCGTTTGCCGTGTCACCGCGTGAGTTGCGCGGGGCGGAGTCACCTAGTGCAG”, the binding signal rises from 8550 fluorescence intensity (a.u.) to 11700 fluorescence intensity (a.u.).

Going from “ATCACATCAACCTGTCATATACACACAACTTTTCAGTCATCGGAGTCACCTAGTGCAG” to “TTTGCTCCACACCACACAACACACATTGTACGGCGTTGCTCGGAGTCACCTAGTGCAG”, the binding signal falls from 8530 fluorescence intensity (a.u.) to 8210 fluorescence intensity (a.u.).

Going from “TTAAAAAACATTGTACCACAAGTAGCAACAAATTAATGCTCGGAGTCACCTAGTGCAG” to “ACCTCAACAAAAGCTTTGTAGTAGCTCTTAATTGTTGGGTCGGAGTCACCTAGTGCAG”, the binding signal falls from 26900 fluorescence intensity (a.u.) to 8220 fluorescence intensity (a.u.).

Compared with “CCCAAATCCATCCAGCCCGTCGCCGCCCGCCGCCCGCCGCCGGAGTCACCTAGTGCAG”, “CACTCCTGCTGCCGTCCAGTTGCAATTGCGTTTTCTCCTTCGGAGTCACCTAGTGCAG” is higher in binding signal: 8860 fluorescence intensity (a.u.) for the first, 16700 fluorescence intensity (a.u.) for the second.

First: GTCCGTCTTGTTTTCTCCTGCGTCACAATTGTCCCGTATTCGGAGTCACCTAGTGCAG
Second: TGTTCTGTGAGAATAGTTTCGTCCGTCTTGTTTTCTCCTGCGGAGTCACCTAGTGCAG
The binding signal of the first is higher: 18500 fluorescence intensity (a.u.) for the first, 8470 fluorescence intensity (a.u.) for the second.

First: AGTTTTCTTTGTTCACCTACCGTTTTTTTAGCACGTAGTTCGGAGTCACCTAGTGCAG
Second: TGTTAAAACACCCTTTTTCACTTTTCTAGCCGTTCACTTTCGGAGTCACCTAGTGCAG
The binding signal of the first is higher: 10500 fluorescence intensity (a.u.) for the first, 9280 fluorescence intensity (a.u.) for the second.

First: CTGATCTTAACTCCGTGTTTTTCCGCGTTCTCTTTCGTTCCGGAGTCACCTAGTGCAG
Second: TGTTATTGTCCTGTATCAGTCCCGTGCTGTTTTTCTCTTTCGGAGTCACCTAGTGCAG
The binding signal of the first is higher: 19600 fluorescence intensity (a.u.) for the first, 13000 fluorescence intensity (a.u.) for the second.

Going from “CTTTTCTAGCCGTTCACTTTTTTTTACCACAGTAGTTTTTCGGAGTCACCTAGTGCAG” to “ATCCACTCCAGTCCCGTCCCGTTTCCTTGCTGCCCGGCCGCGGAGTCACCTAGTGCAG”, the binding signal falls from 16600 fluorescence intensity (a.u.) to 9660 fluorescence intensity (a.u.).

Going from “AGTCCGTGCTGCAGATCTGCTCTTTTCTCTTCGTTTAACTCGGAGTCACCTAGTGCAG” to “ACGTGTCCTTCTCTCTTTTTTTCTTTTTCGTTTTCTTCTCCGGAGTCACCTAGTGCAG”, the binding signal falls from 10300 fluorescence intensity (a.u.) to 8280 fluorescence intensity (a.u.).

In the case of “TACTGCCGTCGCCGTCGCCCCACGTTTCCTTCTCCAGTTTCGGAGTCACCTAGTGCAG”, the binding signal is reported as 8300 fluorescence intensity (a.u.).
